TNFa cytotox – HUVEC cytotoxicity counter-screen, TNF alpha stimulated; cell count reduction, % at 2 µM; HUVEC TNFalpha-stimulated, Hoechst cell count, imaging; AID 848; 0.17% of 93,000 active;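 active = cell count reduction exceeding the screen mean by over 5 SD, scaled to untreated wells per plate, cut at about 78% in these data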;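 also: cells counted after 24 h of TNF alpha exposure following the 1 h pretreatment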
E-sel TNF inh – blocks E-selectin expression induced by TNF alpha; HUVEC TNFa-induced E-selectin immunofluorescence, high content; inhibition, % at 2 µM; 0.71% of 120,000 active; AID 1246;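 active = inhibition above the batch mean plus 3 SD, and confirmed as a hit on visual image review, cut at about 43% in these data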
VCAM1 TNFa inh – reduces TNF alpha induced VCAM1 expression in HUVEC | HUVEC TNFa-induced VCAM-1 immunofluorescence, high-content imaging | inhibition, % at 2 µM | 0.48% of 95,000 active | AID 802;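 active = inhibition above the batch mean plus 3 SD, with images confirmed as a hit by eye, cut at about 37% in these data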
cytoskel mod – alters cytoskeleton assembly in HUVEC cells. 0.18% of 91,000 active. inhibition, % at 2 µM. AID 836. HUVEC TNFa F-actin phalloidin imaging, high content;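 active = inhibition above the batch mean plus 3 SD and confirmed as a hit by visual image inspection, cut at about 30% in these data, passing the limit was not always enough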
A number is an active result; i = inactive; nt = no result shown. Rows were chosen to be rich in hits. Some 1% of all compounds tested hit in one or more screens of this group.

SMILES	TNFa cytotox	E-sel TNF inh	VCAM1 TNFa inh	cytoskel mod
O=S(=O)(Nc1ccc2c3c(cccc13)CC2)c1ccc(F)cc1	i	i	i	i
Cc1ccc(NC(=O)Cn2cnc3sc(C(=O)NCCN(C)C)c(C)c3c2=O)cc1Cl	i	50	i	i
CCOC(=O)/C(=C\c1cccc(O)c1)c1nc2sc(C)c(C)c2c(=O)[nH]1	nt	i	nt	nt
N#Cc1ccc(-n2c(-c3ccccc3)nnc2-c2ccccc2)cc1C#N	i	i	i	i
C/C(Cl)=C\Cn1c(NCCCn2ccnc2)nc2c1c(=O)n(C)c(=O)n2C	89	nt	88	i
O=c1c2ccccc2nc(/C=C/c2ccc([N+](=O)[O-])o2)n1CCCO	i	i	58	i
O=C(Oc1ccc(/C=N/O)cc1)c1ccccc1	i	i	i	i
O=S(=O)(Nc1cc(C(F)(F)F)ccc1N1CCOCC1)c1ccc2ccccc2c1	nt	i	nt	nt
CCOC(=O)c1ccc(Nc2cc(C)nc(N3CCOCC3)n2)cc1	i	67	i	i
O=C1N2CCSC2=NC1(Nc1ccccn1)C(F)(F)F (stereo not given)	i	nt	86	i
COc1ccc(NS(=O)(=O)c2cc(C)ccc2NC(=O)c2cc(C)oc2C)cc1	i	i	44	i
O=S(=O)(Cc1ccccc1Cl)N1CCN(Cc2ccc3c(c2)OCO3)CC1	i	i	i	47
COc1ccc(CCNC(=O)CSc2nnc3ccc(-c4cccnc4)nn23)cc1	nt	i	nt	nt
COc1ccc(/C=C2\C(=O)N(c3c(Cl)cc(Cl)cc3Cl)N=C2NC(=O)c2cccc([N+](=O)[O-])c2)cc1	nt	i	nt	nt
CCCn1c(=NC(=O)c2ccco2)c(C(=O)OCC)cc2c(=O)n3ccccc3nc21	i	58	i	i
c1ccc(-n2c(-c3ccncc3)nnc2N2CCOCC2)cc1	i	60	i	i
COC(=O)c1c(O)cc(C(C)(C)C)n(-c2ccc(F)cc2)c1=O	nt	i	nt	nt
Cc1ccc(CNC(=O)Cn2ccc3ccccc3c2=O)o1	i	nt	i	36
Cc1ccc(-n2c(C)cc(/C=c3/sc4nc5ccccc5n4c3=O)c2C)cc1	i	i	i	nt
N#Cc1ccccc1CSc1ccc(-c2nc3ccccc3[nH]2)cn1	i	i	i	i
Cn1c(=O)c(=O)n(C)c2cc(S(=O)(=O)N3CCc4ccccc43)ccc21	i	57	i	i
O=C(Nc1ccncc1)Nc1ccc(F)cc1F	i	i	i	i
CN1c2ccccc2C2(C)CCCC3=Cc4cccc([N+](=O)[O-])c4OC312 (stereo not given)	nt	69	nt	nt
O=C(O)CSC1c2ccccc2C(=O)N1Cc1ccccc1 (stereo not given)	i	69	i	i
Cn1c(NCc2c[nH]c3ccccc23)nc2ccccc21	i	i	58	nt
SMILES	TNFa cytotox	E-sel TNF inh	VCAM1 TNFa inh	cytoskel mod
COc1ccccc1NC(=O)C1=C(C)NC(=O)NC1c1cccs1 (stereo not given)	nt	i	nt	nt
Cc1nc(=O)c(-c2ccccc2)c(C)n1-c1ccc(S(N)(=O)=O)cc1	i	100	i	i
COc1ccc(C(C)=O)cc1COC(=O)c1cnc(Cl)c(Cl)c1	nt	i	nt	nt
C=CCNC(=S)NNC(=O)c1ccc(OCC)cc1	i	53	i	i
Cc1c(NC(=O)c2c(F)cccc2F)c(=O)n(-c2ccccc2)n1C	i	i	i	i
CCOc1ccc(NCc2nc3ccccc3n2CCOc2ccccc2)cc1	nt	92	nt	nt
N#Cc1ccc(-c2ccc(OCC(=O)NCC(=O)Nc3ccc(F)c(F)c3F)cc2)cc1	nt	i	nt	nt
OCCCCCNc1ncnc2ccccc12	i	i	i	i
CC(C)/C=N/Nc1nc(-c2ccc(Br)cc2)cs1	nt	i	nt	nt
Cn1ccc(C(=O)Nc2ccc(Br)cc2Br)n1	nt	i	nt	nt
CCN1c2ccccc2-c2nc3ccccc3n2C1c1cccnc1 (stereo not given)	i	100	i	i
Cc1ccnc(NS(=O)(=O)c2ccc(NC(=O)c3ccc(S(=O)(=O)N4CC(C)OC(C)C4)cc3)cc2)n1 (stereo not given)	nt	i	nt	nt
COc1cccc(CNC(=O)CCC2CCCN(Cc3cc4ccccc4o3)C2)c1 (stereo not given)	nt	i	nt	nt
COc1ccc(N(CC(=O)NCc2ccncc2)S(=O)(=O)c2ccccc2[N+](=O)[O-])c(OC)c1	nt	i	nt	nt
CCCCCOc1ccc(Br)cc1/C(C)=N/NC1=NCCN1	i	i	i	49
CCC(=O)Nc1cccc(C(=O)/C=C/c2cc(Br)ccc2OC)c1	i	i	69	i
O=C(CSc1nc2ccccc2c(=O)n1-c1ccccc1)NCc1ccco1	88	i	i	i
O=C(c1ccc2snnc2c1)N1CCCCC1	i	i	i	i
CCC(C)(C)NC(=O)Cc1ccc(OC)c(OC)c1	i	i	i	i
COc1ccc(NC(=O)/C(Cl)=C(/Cl)S(=O)Cc2ccc(Cl)cc2)cn1 (stereo not given)	nt	100	nt	nt
CCOC(=O)CCS(=O)(=O)c1nc(-c2ccccc2)cc(C(F)(F)F)n1	i	i	i	i
Cc1cccc(OCC(=O)Nc2cc(C)ccc2O)c1	i	i	58	i
CCC(SCC(=O)OC)C(=O)Nc1nnc(C(C)C)s1 (stereo not given)	i	67	i	i
O=C(NNc1nc2ccccc2s1)Nc1ccccc1	nt	62	nt	nt
COC(=O)CCS(=O)(=O)c1nc(-c2ccccc2)cc(C(F)(F)F)n1	i	i	i	i
SMILES	TNFa cytotox	E-sel TNF inh	VCAM1 TNFa inh	cytoskel mod
CCNC(=O)CCSc1nnc(-c2ccco2)o1	nt	i	nt	nt
O=C(CO/N=C/c1ccccc1OC(F)F)NCc1cccs1	nt	90	nt	nt
CN(C)S(=O)(=O)c1cccc(NC(=O)CN2C(=O)NC(CCc3ccccc3)C2=O)c1 (stereo not given)	nt	i	nt	nt
COc1cccc(NC(=O)CSc2nc3ccccc3cc2Cc2ccccc2)c1	i	i	i	i
COc1ccccc1C(=O)NC(CCSC)C(=O)NCC(c1ccco1)N(C)C (stereo not given)	i	nt	i	i
Cc1cc(-c2c(C)[nH]n(-c3ccccc3)c2=O)n(-c2ccccc2)n1	i	100	i	i
CN1Cc2cc(C(=O)c3cc(Cl)cc(CSc4ncccn4)c3O)cnc2NC1=O	i	i	96	i
Cc1nn(Cc2ccccc2)c(C)c1NC(=O)CCCn1nc([N+](=O)[O-])cc1C	nt	i	nt	nt
Cc1ccc(NC(=S)NCc2ccccc2)cc1S(=O)(=O)N1CCCCC1	nt	i	nt	nt
CCN(/N=C/c1ccc(Cl)cc1)c1cc(=O)n(C)c(=O)[nH]1	nt	62	nt	nt
O=C(O)C1CC=CCC1C(=O)N1CCCC1 (stereo not given)	96	i	82	i
Cc1c(NC(=O)c2c(N)n(-c3ccccc3)c3nc4ccccc4nc23)c(=O)n(-c2ccccc2)n1C	nt	77	nt	nt
CCc1cccc2c(C(=O)C(F)(F)F)cn(CC(=O)N3CCOCC3)c12	nt	i	nt	nt
C=CCc1c(C)nc2ccc(C(=O)OCC)cc2c1Cl	nt	i	nt	nt
CN(C)CCNC(=S)Nc1ccc(Br)cc1	nt	i	nt	nt
Nn1c(SCC(=O)Nc2ccc3c(c2)OCCO3)nnc1C(F)(F)F	i	nt	i	34
Cc1nc2cccc(C)n2c(=O)c1Cl	i	i	i	i
CCC(C)[C@@H](NC(=O)OC(C)(C)C)c1nnc(S(=O)(=O)Cc2cccc(C)c2)o1 (stereo not given in full)	i	nt	42	i
COCC(C)NC(=O)CCS(=O)(=O)c1nc(-c2ccc(OC)cc2)cc(C(F)(F)F)n1 (stereo not given)	nt	82.6	nt	nt
O=C(/C=C\Nc1cccc(F)c1)c1cccs1	i	70	i	i
CC1CC(C)CN(S(=O)(=O)N2CCC(C(=O)NCCC3=CCCCC3)CC2)C1 (stereo not given)	nt	i	nt	nt
CCN(CC)S(=O)(=O)c1cccc(C(=O)OCC(=O)NC(C)c2ccccc2)c1 (stereo not given)	nt	i	nt	nt
CCOC(=O)C1=C(CC)OC(N)=C(C#N)C1c1cc(OC)ccc1OC (stereo not given)	nt	94	nt	nt

Screening data: PubChem BioAssay, Columbia University Molecular Screening Center
